Source: PubChem BioAssay (NCI)
About 83,000 compounds went through this panel and 20% of them were active in at least one assay; those are over-represented in the sample as a whole.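 Method: cells in 96-well plates; compound added at one concentration; 48 h incubation; percent growth measured; values under 10 scored active.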 Values without a mark were called inactive. The source made the active and inactive calls.

How the values were obtained:
Assay in all cases: NCI-60 one-dose screen, 48 h (100 = growth as untreated, 0 = no growth, -100 = all killed)
Conditions in all cases: 10 µM unless noted
SK-MEL-2 melanoma = system: SK-MEL-2 melanoma
EKVX NSCLC = system: EKVX NSCLC
SN12C renal = system: SN12C renal
UO-31 renal = system: UO-31 renal
TK-10 renal = system: TK-10 renal
ACHN renal = system: ACHN renal
CAKI-1 renal = system: CAKI-1 renal
A498 renal = system: A498 renal
MOLT-4 leukemia = system: MOLT-4 leukemia
SR leukemia = system: SR leukemia
RPMI-8226 leukemia = system: RPMI-8226 leukemia
OVCAR-8 ovarian = system: OVCAR-8 ovarian
OVCAR-5 ovarian = system: OVCAR-5 ovarian
OVCAR-4 ovarian = system: OVCAR-4 ovarian
SK-OV-3 ovarian = system: SK-OV-3 ovarian
IGROV1 ovarian = system: IGROV1 ovarian
OVCAR-3 ovarian = system: OVCAR-3 ovarian
HS 578T breast = system: HS 578T breast
NCI/ADR-RES ovarian = system: NCI/ADR-RES ovarian
CCRF-CEM leukemia = system: CCRF-CEM leukemia

SMILES	growth (SK-MEL-2 melanoma)	growth (EKVX NSCLC)	growth (SN12C renal)	growth (UO-31 renal)	growth (TK-10 renal)	growth (ACHN renal)	growth (CAKI-1 renal)	growth (A498 renal)	growth (MOLT-4 leukemia)	growth (SR leukemia)	growth (RPMI-8226 leukemia)	growth (OVCAR-8 ovarian)	growth (OVCAR-5 ovarian)	growth (OVCAR-4 ovarian)	growth (SK-OV-3 ovarian)	growth (IGROV1 ovarian)	growth (OVCAR-3 ovarian)	growth (HS 578T breast)	growth (NCI/ADR-RES ovarian)	growth (CCRF-CEM leukemia)
O=C(Nc1ccc2c(ccn2Cc2ccccn2)c1)c1cnccn1	103%	75.7%	75.9%	57%	61.9%	100%	66.2%	40.8%	101%	92.7%	93.7%	105%	96.8%	76%	109%	79.7%	110%	104%	107%	
C=CC(=O)N1CC=C(c2cc3c(N[C@H](C)c4ccccc4)ncnc3[nH]2)CC1	106%	30.5%	22.4%	19%	-3.79% (active)	15.1%	11.3%	-17.4% (active)	97.8%	66.7%	85.8%	85.8%	37.5%	71.9%	47.4%	6.95% (active)	70.3%	39.9%	89.5%	
Cc1ccc(CSc2nc(-c3ccc(Cl)cc3)c(C#N)c(N3CCNCC3)n2)cc1	115%	82.2%	77.8%	64.2%	99.7%	82.3%	64.9%	17.6%	55.5%	-10.6% (active)	69.4%	92%	99.7%	89.3%	117%	66.8%	82.9%	80.1%	94.5%	
NC/C(=C/F)COc1ccc2nc(NCc3cccnc3)oc2c1	105%	68.5%	86.3%	62.1%	74.7%	100%	69.8%		106%	101%	120%	102%	113%	86.6%	110%	86.4%	122%	99.5%	111%	99.9%
O=C(CSc1nc2ccccc2c(=O)n1-c1ccccc1)Nc1cccc(C(=O)/C=C/c2ccccc2Cl)c1	105%	99.4%	102%	90.7%	138%	103%	95.9%	116%	106%	89.2%	68.5%	99.5%	108%		115%	107%		106%	104%	
COC[C@]12CCC(C)(C)C[C@H]1C1=CC[C@@H]3[C@@]4(C)CCCNC(C)(C)[C@@H]4CC[C@@]3(C)[C@]1(C)CC2	35.2%	-83.4% (active)	29.9%	-50.2% (active)	64.7%	-10.6% (active)	-29.4% (active)	37.1%	-35% (active)	-55% (active)	-34.8% (active)	52.2%	5.67% (active)	-18.9% (active)	75.9%	-54.4% (active)	-46.9% (active)	-44.6% (active)	-88% (active)	
CCN1CCN(C(=O)[C@]23CCC(C)(C)C[C@H]2C2=CC[C@@H]4[C@@]5(C)Cc6c([nH]c7ccccc67)C(C)(C)[C@@H]5CC[C@@]4(C)[C@]2(C)CC3)CC1	104%	90%	81.7%	75.8%	119%	85%	65%	97.5%			84.9%	91.8%	80.1%	99.7%	106%	88.7%	106%	87.1%	87%	
Cc1noc(C)c1CSc1nc2ccccc2n1-c1ccccc1	107%	65.2%	81.4%	48.8%	58.9%	96.1%	41.6%	48.1%	97%	69.7%	95.8%	102%	89%	69.1%	116%	77%	114%	102%	97.3%	
Cc1cccc2c3c(sc12)C(c1ccc(F)cc1)C(C#N)=C(/N=C/c1ccc(Cl)cc1)O3 (stereo unspecified)	-5.29% (active)	47.8%	25.5%	34.6%	106%	25.7%	33.9%	-20.2% (active)	15.2%	10.5%	19.7%	-3.92% (active)	23.5%		34.8%	22.5%		1.34% (active)	2.96% (active)	
Nc1nc(Nc2ccccc2SSc2ccccc2Nc2nc(N)nc(-c3cccc(Br)c3)n2)nc(-c2cccc(Br)c2)n1	109%	42.8%	63.7%	-7.87% (active)	104%	50.1%	21.6%	72%	52%	-44% (active)	59.6%	68.4%	95.5%	73%	131%	54.9%	100%	74.3%	21.3%	
CCOC(=O)C(=O)CC(=O)N1C(=S)NC(=O)C1CC(C)C (stereo unspecified)	111%	98.2%	97.6%	84%	106%	103%	102%	98.6%	108%		107%	101%	98.5%	102%	122%	97.5%	112%	111%	95.3%	
NS(=O)(=O)c1ccc(Nc2nc(SCc3ccccc3)nc3ccccc23)cc1	92.4%	77.7%	65.1%	46.9%	81.5%	62%	49.1%		43.9%	33.6%	32.8%	60.6%	83.3%	58%	91.3%	90.9%	84.7%	62.2%	102%	41.8%
O=S(=O)(NCCNc1nccc(-n2cnc3ccccc32)n1)c1ccc(Cl)cc1	109%	92.2%	96.6%	81.6%	101%	96.4%	87.4%		103%	96.3%	99.4%	102%	91.7%	95.2%	112%	98.2%	106%	88.1%	97.8%	103%
COc1cc(-c2nc(-c3ccccc3)[nH]c2-c2ccnc(NCCCNS(=O)(=O)c3cccc(F)c3)n2)ccc1Cl	43.5%	54.3%	57.7%	35.9%	72.3%	32.8%	42.9%	70.4%	19.6%	32.2%	27.2%	31.7%	88.1%	56.3%	76.8%	40.6%	40.7%	78%	31.9%	
CC[C@H](CO)Nc1ccc2ncc(C#Cc3cncc(C(=O)Nc4ccc(CN5CCN(C)CC5)c(C(F)(F)F)c4)c3)n2n1	-97.7% (active)	-64.3% (active)	-65.1% (active)	-83.3% (active)	-57% (active)	-98.6% (active)	-79.7% (active)	-99.4% (active)	-3.11% (active)	-42.9% (active)	-44.8% (active)	-58.1% (active)	-38.1% (active)	-47.7% (active)	-45.6% (active)	-33.1% (active)		-43.9% (active)	54.3%	
COc1ccc(C2c3sc4c(C)cccc4c3Oc3nc(CC(=O)Nc4ccccc4)[nH]c(=O)c32)cc1 (stereo unspecified)	92.8%	47.1%	79.1%	46.7%	141%	92.9%	46%	70.6%	101%	62.7%	89.5%	99.8%	88.7%	65%	85.8%	47.9%	93.9%	87.8%	38.7%	
